Screening results (PubChem BioAssay)
Shown are actives, neighbours in structure and some others; about 6.9% of the full set was active somewhere.
MCF10A rereplic = A quantitative high throughput screen for small molecules that induce DNA re-replication in MCF 10a normal breast cells; MCF 10A DNA re-replication, Hoechst nuclear intensity, 48 h; Potency, µM (top dose mostly 46.1 µM), hits mostly activators; 2.9% of 350,000 active; AID 624296, 2012; further: nearly all actives have a fitted effect of over 50% in size
KB-V1 cytotox = qHTS assay for MDR1-selective chemotherapeutics: Primary screen using the drug-selected MDR subline cells KB-V1 | KB-V1 MDR cells viability, CellTiter-Glo, 72 h | Potency, µM (titrated, usually from 46.1 µM), usual class: cytotoxic | 3.4% of 400,000 active | AID 1347076, 2019; further: nearly all actives have a fitted effect of over 60% in size
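Cytotoxicity via CellTiter-Glo luminescence after 72 h compound exposure at 37 degrees C. Cells: drug-selected KB-V1 line, DMEM phenol-red free plus 10% FBS. Compounds tested at multiple concentrations; normalized data fitted to concentration-effect curves.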
SW480 rerep = A quantitative high throughput screen for small molecules that induce DNA re-replication in SW480 colon adenocarcinoma cells | 1.8% of 340,000 active | Potency, µM (titrated, usually from 46.1 µM), most hits filed as activators | SW480 DNA re-replication, Hoechst DNA content imaging, 48 h; further: nearly all actives have a fitted effect of over 55% in size
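Treated cells incubate 48 hr (37 C, 5% CO2), are stained 40 min with Hoechst, and nuclear fluorescence is enumerated; a rise in nuclei with high DNA signal marks re-replication.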
Giardia killer = Small Molecules that selectively kill Giardia lamblia: qHTS; Giardia lamblia trophozoite viability; 0.15% of 340,000 active; activity change, % at 7.66 µM, hits read low; in the data active means activity change below about -80%; inconclusive means between about -30% and that limit;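 further: parasites exposed to compound for two days anaerobically before the ATP read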
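Giardia lamblia trophozoites (100 cells/well) were incubated with compounds for 48 h at 37 deg C under anaerobic conditions. Viability was read as ATP content by one-step luminescence after 15-30 min at room temperature.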
KB-3-1 tox = qHTS assay for MDR1-selective chemotherapeutics: Primary screen using the parental adenocarcinoma cell KB-3-1; KB-3-1 viability, CellTiter-Glo ATP luminescence, 72 h; Potency, µM (series often up to 46.1 µM), hits mostly cytotoxic; 1.4% of 400,000 active; further: nearly all actives have a fitted effect of over 60% in size
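72 h, 37 °C compound treatment of KB-3-1 parental cells; CellTiter-Glo added, 10 min, luminescence read. Data corrected against DMSO-only plates and normalized before curve fitting.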
S-ASM inh = Inhibitors of Secretory Acid Sphingomyelinase (S-ASM): qHTS; 0.006% of 340,000 active; Potency, µM (series often up to 57.5 µM), most hits filed as inhibitors; Sphingomyelin phosphodiesterase (Homo sapiens), P17405; placental ASM, HMU-PC fluorogenic substrate, 60 min
Target sequence (P17405 47-631 limits assumed): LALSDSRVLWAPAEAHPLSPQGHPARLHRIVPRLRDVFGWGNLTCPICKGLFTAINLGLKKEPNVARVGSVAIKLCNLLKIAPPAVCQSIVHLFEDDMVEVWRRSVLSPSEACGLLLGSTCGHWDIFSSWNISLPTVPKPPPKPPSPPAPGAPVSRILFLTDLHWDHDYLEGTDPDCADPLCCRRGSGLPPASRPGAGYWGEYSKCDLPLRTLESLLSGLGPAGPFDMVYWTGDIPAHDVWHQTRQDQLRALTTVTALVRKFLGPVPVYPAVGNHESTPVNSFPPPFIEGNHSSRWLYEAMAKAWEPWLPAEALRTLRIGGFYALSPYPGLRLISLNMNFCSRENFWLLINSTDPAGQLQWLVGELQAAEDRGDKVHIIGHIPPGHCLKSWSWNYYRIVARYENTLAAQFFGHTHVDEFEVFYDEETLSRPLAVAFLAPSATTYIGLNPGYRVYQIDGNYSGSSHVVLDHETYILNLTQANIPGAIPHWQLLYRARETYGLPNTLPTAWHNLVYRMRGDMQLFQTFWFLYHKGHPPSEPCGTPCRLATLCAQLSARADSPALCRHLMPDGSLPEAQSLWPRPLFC
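Fluorogenic HMU-PC substrate (9 uM final) is turned over by placental ASM in 60 min at 37 C after a 10 min compound preincubation. Reaction ended by alkaline stop (pH 10), with fluorescence read at 386/447 nm.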
Large screens that a line does not name were inactive. Unless noted, the call rests on the fitted dose curve; in most records, active means well fitted curve in the direction sought with a large enough effect; inconclusive means small, poorly fitted or top-dose-only effect, or another doubt; inactive means no such curve, though single readings can be large; an effect the other way counts as inactive or inconclusive.

O=C1c2ccccc2NC(c2ccccc2OCc2ccccc2)N1Cc1ccco1 (configuration not stated)	KB-V1 cytotox inconclusive, KB-3-1 tox inconclusive (no result: MCF10A rereplic, SW480 rerep, S-ASM inh)
COCCNC(=O)C1CC(c2cccc([N+](=O)[O-])c2)=NO1 (configuration not stated)	SW480 rerep inconclusive
CCOc1ccc(OCC)c(NC(=O)C2CCN(c3ncccn3)CC2)c1	KB-V1 cytotox 9.2µM
Cc1cc(C)c2cc(C#N)c(N3CCCC3)nc2c1	MCF10A rereplic inconclusive, SW480 rerep inconclusive
COc1cc(NC(=O)C2=C(N3CCOCC3)/C(=C\c3ccc(N(C)C)cc3)CCC2)cc(OC)c1OC	MCF10A rereplic 18µM, KB-V1 cytotox 2.6µM, SW480 rerep 10µM, KB-3-1 tox 12µM
COCCNC(=O)c1cc(-c2cccs2)on1	KB-V1 cytotox 21µM, KB-3-1 tox 21µM
CC(C)(C)C(=O)N1CCN(c2ccc([N+](=O)[O-])c(NCc3cccnc3)c2)CC1	KB-V1 cytotox inconclusive
Cc1nc(C(F)(F)F)ccc1C(=O)N1CCCCC1	none
COc1ccc(NC(=O)CC2C(=O)N(c3cccc(OC)c3)C(=O)N2Cc2ccc3c(c2)OCO3)cc1 (configuration not stated)	none (no result: MCF10A rereplic, SW480 rerep, Giardia killer, S-ASM inh)
Cc1ccc(Oc2nc(CN3CCOCC3)nc3sc4c(c23)CCC(C)C4)cc1 (configuration not stated)	MCF10A rereplic inconclusive, KB-V1 cytotox inconclusive
Cc1ccc(-c2csc(N3CCN(CCCn4c(C(F)(F)F)nc5ccccc54)CC3)n2)cc1	KB-3-1 tox inconclusive
CCn1c(CCNC(=O)c2ccc(Cl)c(Cl)c2)nnc1SCCOc1ccc(OC)cc1	KB-V1 cytotox 5.8µM, KB-3-1 tox 21µM
CCOC(=O)c1c(CSc2ccccc2)n(C)c2cc(Br)c(OCC(O)CNC(CO)(CO)CO)cc12 (configuration not stated)	MCF10A rereplic 21µM, SW480 rerep inconclusive, KB-3-1 tox inconclusive, S-ASM inh inconclusive
CCn1cc(C(=O)OCC(=O)c2cc(C)n(-c3ccc(OC(F)F)cc3)c2C)c(=O)c2ccc(C)nc21	MCF10A rereplic 13µM, KB-V1 cytotox 23.1µM, SW480 rerep inconclusive
CC(C)c1ccc(NC(=O)CSc2nnc(-c3ccccc3)n2C)cc1	none (no result: MCF10A rereplic, SW480 rerep, Giardia killer, S-ASM inh)
Cn1c(=O)oc2cc(S(=O)(=O)N3CCC(C(=O)N4CCN(c5ccc(Cl)cc5)CC4)CC3)ccc21	KB-3-1 tox inconclusive (no result: MCF10A rereplic, SW480 rerep, Giardia killer, S-ASM inh)
O=[N+]([O-])c1ccccc1CCc1cnc(Cl)s1	none
COc1ccc(NC(=O)c2ccc(CN(c3cc(Cl)ccc3C)S(=O)(=O)c3ccccc3)cc2)cc1OC	KB-V1 cytotox 3.7µM
CCC1=Nc2cc(C(=O)NCc3ccccc3Cl)ccc2Sc2ccc(C)cc21	KB-V1 cytotox inconclusive, KB-3-1 tox 3.7µM (no result: MCF10A rereplic, SW480 rerep, Giardia killer, S-ASM inh)
COc1ccc(/C=C/C(=O)c2cc(F)ccc2OC(=O)c2ccccc2OC)cc1OC	MCF10A rereplic 13µM, KB-V1 cytotox 3.26µM, SW480 rerep inconclusive, KB-3-1 tox 5.17µM
CC(NC(=O)c1ccc(F)cc1)C1CC2CCC1C2 (configuration not stated)	none
Cc1ccc(S(=O)(=O)/N=C2\C=C(Nc3cccc(C(=O)O)c3)C(=O)c3ccccc32)c(C)c1	MCF10A rereplic 6.5µM, SW480 rerep inconclusive, KB-3-1 tox inconclusive
COc1ccc(NC(=O)Cn2nc(-c3ccncc3)ccc2=O)cc1Cl	none (no result: MCF10A rereplic, SW480 rerep, Giardia killer, S-ASM inh)
N#Cc1c(N)n(C2OC(CO)C(O)C2O)c2ncnc(N)c12 (configuration not stated)	MCF10A rereplic 0.231µM, KB-V1 cytotox 0.206µM, SW480 rerep inconclusive, KB-3-1 tox 0.231µM
COc1ccc(S(=O)(=O)N2CCCCCC2)cc1C(=O)NCCOc1ccc(C)cc1	KB-V1 cytotox 9.2µM
O=C(Nc1ccc(Oc2ccc(NC(=O)Nc3ccccc3Cl)cc2)cc1)Nc1ccccc1Cl	MCF10A rereplic inconclusive, SW480 rerep 12µM, KB-3-1 tox inconclusive
COc1cc(NC(=O)c2cc(-c3ccc(C)cc3)on2)cc(OC)c1OC	none
CCOc1ccc(C(=O)NCC(c2ccc(Cl)cc2)N2CCCCC2)cc1 (configuration not stated)	KB-3-1 tox inconclusive (no result: MCF10A rereplic, SW480 rerep, Giardia killer, S-ASM inh)
CCCC(=O)N(C)c1ccc(/C=C2\C=Cc3ccccc32)cc1	KB-3-1 tox inconclusive (no result: MCF10A rereplic, SW480 rerep, Giardia killer, S-ASM inh)
COc1ccc(COC(=O)c2ccc(S(=O)(=O)N3CCC(C)CC3)cc2)cc1	MCF10A rereplic 16µM, KB-3-1 tox inconclusive
Cc1ccc2c(C(=O)CNc3nc(C)c(C)s3)c(C)[nH]c2c1	none (no result: MCF10A rereplic, SW480 rerep, Giardia killer, S-ASM inh)
CCCCCOc1ccc(C(=O)CCN2CCOCC2)cc1	MCF10A rereplic inconclusive
O=C(/C=C/c1ccccc1)c1ccccn1	MCF10A rereplic 18µM, SW480 rerep inconclusive
CC(C)NC(=O)COC(=O)CNC(=O)C1CCCCC1	none (no result: MCF10A rereplic, SW480 rerep, S-ASM inh)
CCOc1ccccc1NC(=O)CSc1nc2nc(-c3cccs3)cc(C(F)(F)F)c2c(=O)[nH]1	MCF10A rereplic 16µM
Nc1nc(Sc2ccc([N+](=O)[O-])c3nonc23)c2[nH]cnc2n1	MCF10A rereplic inconclusive, KB-V1 cytotox inconclusive, SW480 rerep inconclusive, KB-3-1 tox 2.06µM
COc1ccc(/C=N/Nc2cn[nH]c(=O)c2Cl)cc1	MCF10A rereplic inconclusive, KB-V1 cytotox inconclusive, KB-3-1 tox 7.3µM
O=C(NCCC1=CCCCC1)C1CCC(CNS(=O)(=O)c2ccccc2)CC1 (configuration not stated)	MCF10A rereplic inconclusive, KB-V1 cytotox 8.2µM
CCOC(=O)CSc1nc2ccc(NC(=O)c3ccc(Cl)cc3)cc2s1	none (no result: MCF10A rereplic, SW480 rerep, Giardia killer, S-ASM inh)
Cc1ccc([N+](=O)[O-])cc1NC(=O)CN(C(=O)c1ccc(Cl)cc1)C1CCCCC1	KB-V1 cytotox 23.1µM, KB-3-1 tox inconclusive
CC(=O)c1ccc(C(=O)Nc2ccc(N3CCOCC3)cc2)cc1	none
COC(=O)c1sc2cccc(F)c2c1S(=O)(=O)Nc1cc(OC)cc(OC)c1	none (no result: MCF10A rereplic, SW480 rerep, Giardia killer, S-ASM inh)
CCOc1ccc(CCNC(=O)Cn2c(C)c3cnn(-c4ccccc4)c(=O)c3c2C)cc1	none (no result: MCF10A rereplic, SW480 rerep, Giardia killer, S-ASM inh)
O=C(CCl)Nc1cccc(-c2cnc3ccccc3n2)c1	MCF10A rereplic inconclusive, KB-V1 cytotox 13µM, SW480 rerep 11.6µM, Giardia killer inconclusive, KB-3-1 tox 10.3µM
COc1ccc(NC(=O)CSc2oc(-c3cccs3)nc2S(=O)(=O)c2ccc(Br)cc2)c(OC)c1	none (no result: MCF10A rereplic, SW480 rerep, Giardia killer, S-ASM inh)
COc1ccc(OC)c(CCNC(=O)c2cc3cccc4c3n2CC(C)S4)c1 (configuration not stated)	none (no result: MCF10A rereplic, SW480 rerep, Giardia killer, S-ASM inh)
CCN1C(=O)CC(C(=O)Nc2ccc(OC)cc2)SC1=Nc1ccc(C)c(C)c1 (configuration not stated)	none (no result: MCF10A rereplic, SW480 rerep, Giardia killer, S-ASM inh)
COc1ccc(N(C(=O)CCl)C(C(=O)NCCc2ccccc2)c2cccs2)cc1 (configuration not stated)	MCF10A rereplic inconclusive, KB-V1 cytotox 18µM, SW480 rerep 3.3µM, KB-3-1 tox 7.3µM
CCCC(=O)Nc1cc(Cl)ccc1N1CCN(C(=O)CC)CC1	MCF10A rereplic 18µM, KB-V1 cytotox inconclusive
FC(F)(F)c1cc(Cl)c2nc(-c3ccccc3)cn2c1	MCF10A rereplic 15µM
